Source: PubChem BioAssay (NCI)
About 83,000 compounds went through this panel and 20% of them were active in at least one assay; those are over-represented in the sample as a whole.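 Growth was measured after 48 h exposure to one concentration of compound in 96-well plates. Values under 10 count as active.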 Unmarked numbers belong to inactive results. Activity calls are given as the source filed them.

Columns and labels:
Assay in all cases: NCI-60 one-dose screen, 48 h (100 = growth as untreated, 0 = no growth, -100 = all killed)
Details in all cases: 10 µM unless noted
T-47D breast = tested on: T-47D breast
BT-549 breast = tested on: BT-549 breast
MDA-MB-435 melanoma = tested on: MDA-MB-435 melanoma
SW-620 colon = tested on: SW-620 colon
MCF7 breast = tested on: MCF7 breast
HCT-116 colon = tested on: HCT-116 colon
HCC-2998 colon = tested on: HCC-2998 colon
KM12 colon = tested on: KM12 colon

Structure (SMILES) | growth (T-47D breast) | growth (BT-549 breast) | growth (MDA-MB-435 melanoma) | growth (SW-620 colon) | growth (MCF7 breast) | growth (HCT-116 colon) | growth (HCC-2998 colon) | growth (KM12 colon)
CC(C)CC1NC(=O)C(CCCN)NC(=O)C(C(C)C)NC(=O)C2CCCN2C(=O)C(Cc2ccccc2)NC(=O)C(CC(C)C)NC(=O)C(CCCN)NC(=O)C(C(C)C)NC(=O)C2CCCN2C(=O)C(Cc2ccccc2)NC1=O (stereo not given) | -37.2% (active) | -77.7% (active) | -83.6% (active) | -75.6% (active) | -61.5% (active) | -92.2% (active) | -36.2% (active) | -75% (active)
O=C(Nc1ccccc1S)c1ccccc1 | 105% | 99.9% | 101% | 98.5% | 91.1% | 96.2% | 109% | 104%
COc1ccccc1-n1c(-c2ccc(O)cc2C)cn2c3c(=O)[nH]c(=O)n(C)c3nc12 | 77.3% | 135% | 101% | 94.7% | 91.7% | 97% | 104% | 103%
CCCCc1ccc(C(N)=O)nc1 | 101% | 97.8% | 106% | -90% (active) | 86.9% | 99.4% | 110% | 100%
O=C(/C=C/c1ccc(C(F)(F)F)cc1)c1ccc(Nc2nc(NCCO)nc(NCCO)n2)cc1 | 37.2% | 21.3% | 92.8% | 1.28% (active) | 13.1% | -25.4% (active) | 97.4% | 19%
CSc1nc(Nc2ccc(S(=O)(=O)Nc3ccon3)cc2)c(C#N)c(-c2ccc(Cl)cc2)n1 | 97% | 90.5% | 97.9% | 70.5% | 94.3% | 65.8% | 94.4% | 104%
CC(=O)Nc1c(Cl)cc2c(c1Cl)Cc1cc([N+](=O)[O-])ccc1-2 | 53.4% | 84.4% | 81% | 81.5% | 27.8% | 72.6% | 87.4% | 78.2%
CCN(CC)CCCCCCCNc1c2ccc(Cl)cc2nc2ccc(OC)cc12 | -42.3% (active) | -20.9% (active) | -78.9% (active) | -52.9% (active) | -32.4% (active) | -49.6% (active) | -78.9% (active) | -37.2% (active)
COc1ccc(OC)c(CCn2cncc2-c2c[nH]c3cc(Br)ccc23)c1 | 6.48% (active) | 14.1% | 11.8% | 33.7% | 17.2% | 23.6% | 69.6% | 41.7%
CCCc1n(Cc2ccc3ccccc3c2)cc[n+]1Cc1ccc2ccccc2c1 | -3.21% (active) | -32.2% (active) | -50.8% (active) | 8.13% (active) | -16.7% (active) | 1.39% (active) | -22.9% (active) | -63.7% (active)
Cc1ccc(C2=NNC(c3sc(Cl)nc3Cl)C2)cc1 (stereo not given) | 56.1% | 98% | 104% | 72.1% | 65.9% | 74.7% | 92.8% | 99.5%
C[C@H](C(=O)N[C@@H](Cc1ccc(-c2ccccc2)cc1)C(=O)NC1CC(C)(C)NC(C)(C)C1)c1ccc(-c2ccccc2)c(F)c1 | -37.2% (active) | -19.8% (active) | -90.1% (active) | -78.2% (active) | -50.9% (active) | -85.8% (active) | -83% (active) | -80% (active)
O=c1ccn(C2CC=C(CO)O2)c(=O)[nH]1 (stereo not given) | 96.5% | 106% | 106% | 103% | 92% | 96% | 123% | 103%
NS(=O)(=O)c1ccc(-n2ncc3c(NC4CCCCC4)ncnc32)cc1 | 80.4% | 108% | 92.5% | 113% | 116% | 93.6% | 91.5% | 83.6%
Nc1ccn(C2O[C@H](CO)[C@@H](O)[C@@H]2O)c(=O)n1 (stereo not given in full) | 80.5% | 81.2% | 45.3% | 45.9% | 24% | 32.4% | 53.5% | 58.1%
[N-]=[N+]=NCc1cccc(/C(O)=C/C(=O)C(=O)O)c1 | 86.6% | 113% | 140% | 94.9% | 98.6% | 91.3% | 88.5% | 97.4%
O=C(N/N=C/c1cccc([N+](=O)[O-])c1)c1ccc(Br)o1 | 83.4% | 103% | 106% | 116% | 78.1% | 100% | 87.2% | 109%
C(=C1c2ccccc2-c2ccccc21)c1ccccn1 | 63.8% | 58.8% | -7.78% (active) | 32.7% | 38% | 43.5% | 80.6% | 39.6%
COc1ccc2nc(-c3ccc(Cl)cc3)cc(-c3nnc(SCC(=O)Nc4ccc(C(C)=O)cc4)n3-c3ccccc3)c2c1 | 87.2% | 87.5% | 100% | 108% | 100% | 100% | 97.7% | 95.3%
O=C(c1ccc(N2CCOCC2)cc1[N+](=O)[O-])N1CCOCC1 | 102% | 104% | -32.2% (active) | 93.1% | 127% | 107% | 108% | 121%
Nc1ncnc2c1CN(Cc1ccccc1)CC2 | 105% | 108% | 107% | 107% | 93.6% | 102% | 98.5% | 108%
CC1CN(CC(O)c2ccc(Br)cc2)CCO1 (stereo not given) | 107% | 106% | 121% | 109% | 105% | 108% | 103% | 107%
COc1cccc(/C=N\NC(=O)c2ccncc2)c1O | 28.2% | 49.8% | 83% | 62.5% | 26.5% | 11.6% | 57.2% | 62.6%
CCN(CC)c1ccc(/C=C/C(=O)c2cccc(NS(C)(=O)=O)c2)cc1 | 44.3% | 58.3% | 22.7% | 22.1% | 22.8% | 25.8% | 23.2% | 17.1%
CC1(C)CC2(C)CC(=O)C1C(C(=O)O)C2C(=O)O (stereo not given) | 94.9% | 116% | 118% | 108% | 95.5% | 113% | 103% | 107%
CC(=O)Nc1ccc(C(=O)COc2cccc(/C=C3\CCc4ccccc4C3=O)c2)cc1 | 67.9% | 66% | 85.8% | 47% | 19.6% | 81% | 93.7% | 91%
CN1CCN(c2nc3scc(-c4ccccc4)c3c(=O)[nH]2)CC1 | 104% | 104% | 99.7% | 95.4% | 92.5% | 91.9% | 99.5% | 94.1%
Cc1sc2nc(NCCc3cccs3)[nH]c(=O)c2c1C | 74.6% | 74.7% | 84.2% | 96.4% | 87.3% | 71% | 101% | 92.6%
O=C(COc1ccc(/C=C2\Oc3ccc4ccccc4c3C2=O)cc1)c1ccc(Cl)cc1 | 79.4% | 24.7% | 101% | 103% | 58.5% | 96.7% | 134% | 99.5%
CC(=O)N1N=C(c2ccc(Nc3ccnc4cc(Cl)ccc34)cc2)CC1c1ccc(Cl)cc1 (stereo not given) | 25.5% | 54.7% | 6.15% (active) | 63.1% | 25.6% | 55.6% | 44.4% | 36.5%
